Compounds with a hit are over-represented: about 19% of the library has one in this group of screens.
TGFb SMAD3 inh – TGF-b pathway inhibition | HepG2 CAGA-GFP TGF-b/SMAD3 reporter, GFP fluorescence, 18 h; TGF-beta stimulated, 500 pg/mL final | Potency, µM (titrated, usually from 46.1 µM), usual class: inhibitors | actives 1.2% (n = 410,000); note: nearly all actives have a fitted effect of over 65% in size
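HEPG2 CAGA-GFP, 1000 cells/well; 2 h settle, 37 C; cpd via pin tool; TGF-b 500 pg/mL final; 18 h, 37 C; GFP imaging ex488/em500-530; %Activity normalised to -TGF-b and +DMSO controls; CRC fit, curve class.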
S-ASM inh – blocks human secretory acid sphingomyelinase; P17405; AID 504937; placental ASM, HMU-PC fluorogenic substrate, 60 min; actives 0.006% (n = 340,000); Potency, µM (titrated, usually from 57.5 µM), usual class: inhibitors
Target sequence (P17405 47-631 limits assumed): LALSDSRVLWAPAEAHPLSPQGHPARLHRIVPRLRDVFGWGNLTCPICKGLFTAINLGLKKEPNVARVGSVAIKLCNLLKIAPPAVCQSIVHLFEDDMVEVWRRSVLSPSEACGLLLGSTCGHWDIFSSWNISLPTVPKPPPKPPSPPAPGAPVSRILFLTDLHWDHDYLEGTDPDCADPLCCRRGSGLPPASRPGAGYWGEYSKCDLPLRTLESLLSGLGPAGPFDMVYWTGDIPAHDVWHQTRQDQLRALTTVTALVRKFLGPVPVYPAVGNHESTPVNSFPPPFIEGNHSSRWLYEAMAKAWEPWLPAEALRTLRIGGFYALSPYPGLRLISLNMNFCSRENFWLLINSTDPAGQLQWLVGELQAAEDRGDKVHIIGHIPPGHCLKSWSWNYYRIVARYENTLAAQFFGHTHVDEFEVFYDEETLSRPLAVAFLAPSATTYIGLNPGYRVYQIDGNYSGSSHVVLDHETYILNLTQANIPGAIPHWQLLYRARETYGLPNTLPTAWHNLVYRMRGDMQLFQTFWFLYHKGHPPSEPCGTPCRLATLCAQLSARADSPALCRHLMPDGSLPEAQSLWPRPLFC
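qHTS format. ASM enzyme prepared from human placenta hydrolyses the fluorogenic substrate HMU-PC0 (9 uM final) over 60 min at 37 °C after a 10 min compound preincubation.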
IL1B secr inh – inhibitors of inflammasome signaling (IL-1 beta secretion). AID 743279. THP-1 LPS/ATP IL-1B secretion, AlphaLISA, 16 h; hits give low values. actives 4.7% (n = 360,000). activity change, % at 57.5 µM; in the data active = activity change below about -50%; inconclusive = mostly about -30% to -49%
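Secreted IL-1B measured by AlphaLISA bead assay after 16 h compound exposure of THP-1 cells; compounds (final up to 57.5 uM) added 1 h before LPS (250 ng/mL) and ATP (1.25 mM) stimulation; lower signal means less secretion.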
DT40 TDP1 CPT – DT40-hTDP1 cell growth loss with CPT; Potency, µM (highest dose often 46.2 µM), actives largely listed as inhibitors; actives 12% (n = 420,000); chicken DT40 Tdp1-/-;hTDP1 cells + 20 nM CPT, ATP luminescence, 48 h; note: nearly all actives have a fitted effect of over 55% in size
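Cell growth measured by CellTiter-Glo luminescence after a minimum 48 h, 37 C compound exposure with 20 nM CPT in Tdp1-knockout DT40 cells stably expressing hTDP1, seeded 400/well; qHTS titration format.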
HepG2 tox – kills HepG2 cells in TGF-b inhibitor counter-screen. HepG2 CAGA-GFP viability, ATP luminescence, 18 h. Potency, µM (series often up to 46.1 µM), most hits filed as cytotoxic. actives 0.76% (n = 410,000)
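CellTiter-Glo luminescence gave cytotoxicity after 18 hours at 37 degrees C. The cells were HepG2 CAGA-GFP in 1% FBS DMEM, stimulated with 500 pg/mL TGF-beta after compound addition. %Activity was normalised to no-cell wells (complete cell-killing) and DMSO (no toxicity), and curves were fitted and classified.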
TDP1 cell noCPT – qHTS for Inhibitors of human tyrosyl-DNA phosphodiesterase 1 (TDP1): qHTS in cells in absence of CPT | Potency, µM (series often up to 46.2 µM), most hits filed as inhibitors | DT40 Tdp1-/- hTDP1 cells, no CPT, ATP luminescence, 48 h | actives 15% (n = 420,000); note: nearly all actives have a fitted effect of over 55% in size
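Chicken DT40 Tdp1-/- cells complemented with human TDP1, screened without camptothecin (DMSO vehicle only), 400 cells/well. Compounds pin-transferred, cells incubated at 37 °C for at least 48 hr. Growth read as ATP-dependent luminescence (CellTiter-Glo, 30 min at RT).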
Hits are given with their value; n = inactive; u = inconclusive; x = not tested or not shown. Unless noted, calls come from the whole dose curve; as a rule, active = well fitted curve in the direction sought with a large enough effect; inconclusive = small, poorly fitted or top-dose-only effect, or another doubt; inactive = no such curve, though single readings can be large; an effect the other way counts as inactive or inconclusive.

SMILES	TGFb SMAD3 inh	S-ASM inh	IL1B secr inh	DT40 TDP1 CPT	HepG2 tox	TDP1 cell noCPT
CCCCN(CC)C(=O)c1cc2cc3ccc(OC)cc3nc2o1	n	n	u	u	n	u
COc1cc(C(=O)NNC(=O)/C=C/c2ccccc2)cc(OC)c1OC	n	n	-73.8	n	n	n
CC1CCN(C(=O)CSc2nnc(Cc3cccn3C)n2CCc2ccccc2)CC1	n	n	u	16µM	n	u
COc1ccc(S(=O)(=O)N2CCCCC2)cc1NCC(=O)Nc1ccc(C)cc1	u	n	n	16.4µM	n	9.2µM
COc1cccc(NC(=O)CN(C)C(=O)c2ccccc2-c2nc3ccccc3s2)c1	n	n	n	u	n	23.1µM
COc1ccc(C=C2SC(=S)N(CCCN3CCOCC3)C2=O)c(OC)c1	u	x	n	u	n	16.4µM
CS(=O)(=O)N1Cc2cc(C(=O)NCC3CC3)nc(-c3cccc(-c4cccnc4)c3)c2[C@@H]1CCO	x	x	n	u	x	u
CCc1nc(Sc2nc(C)cc(C)n2)c2oc3ccccc3c2n1	u	n	n	u	n	21µM
Cc1ccc(S(=O)(=O)N2C[C@@H]3[C@H]4CC[C@H](C4)[C@@H]3[C@@H](C)[C@H]2c2ccco2)cc1	u	n	n	15µM	n	15µM
COC(=O)CN1C(=O)[C@H]2[C@@H](c3ccc(C)o3)N3C(=O)CN(CC4CC4)C(=O)[C@@]3(Cc3ccccc3)[C@H]2C1=O	n	n	n	n	n	n
Cc1cccc(NC(=O)c2ccccn2)c1C	n	n	n	u	n	u
O=C(C[N+]1(CC(O)c2ccccc2)CCOCC1)c1ccccc1 (centres undefined)	n	x	x	n	n	n
O=C(Nc1ccc(N=Nc2ccccc2)cc1)c1ccccc1Cl	n	n	-67	u	n	n
CC(=O)c1ccc(-c2ccc3c4c(ccc3c2)OC(CNC(=O)C(C)N2CCOCC2)C4)s1 (centres undefined)	x	x	x	u	x	7.3µM
Cc1ccc(C(=O)CC(=O)c2ccc(C)cc2O)cc1	n	n	n	u	n	18µM
CC(=O)N(C)c1ccc(NC(=O)Nc2ccc(C)c(C)c2)cc1	n	n	u	u	n	18µM
Cc1c(-c2ccccc2)nc2ccccc2c1C(=O)Oc1ccc([N+](=O)[O-])cc1	n	n	-51	8.2µM	n	5.8µM
O=C(Nc1ccc2c(c1)OCO2)C1Cc2c(-c3cccnc3)ccnc2O1 (centres undefined)	n	x	n	n	n	u
CCc1nc2ccc(C(=O)N3CCN(c4ccccc4)CC3)cn2c1N(C)CCCc1ccccc1	u	x	n	13µM	16µM	16µM
Nc1ccc(S(=O)(=O)N2CCc3ccccc32)cc1	n	n	n	n	n	n
O=C(CN1CCN(C(=O)c2ccco2)CC1)Nc1ccccc1	n	n	n	n	n	n
COC(=O)c1ccc(C23CC4(C2)[C@H](CN(C)[C@@H]4c2ccccc2)C3c2ccccc2)cc1 (some centres undefined)	n	n	n	u	n	u
COc1cccc(-c2nc(SCc3cc(=O)c4cc(Cl)ccc4[nH]3)n[nH]2)c1	n	x	x	n	n	n
CC(=O)[C@@]1(O)CC[C@H]2[C@@H]3CCC4=CC(=O)CC[C@]4(C)[C@H]3[C@@H](O)C[C@@]21C	n	n	n	n	n	n

Screens: PubChem BioAssay, National Center for Advancing Translational Sciences (NCATS)
